For 33 compounds, inhibition results are on record in ChEMBL document CHEMBL1961873, “Compounds: GSK PKIS; Assays: Nanosyn kinase panel” (2012).

Receptor tyrosine-protein kinase erbB-4 (Homo sapiens), sequence (Q15303 whole entry): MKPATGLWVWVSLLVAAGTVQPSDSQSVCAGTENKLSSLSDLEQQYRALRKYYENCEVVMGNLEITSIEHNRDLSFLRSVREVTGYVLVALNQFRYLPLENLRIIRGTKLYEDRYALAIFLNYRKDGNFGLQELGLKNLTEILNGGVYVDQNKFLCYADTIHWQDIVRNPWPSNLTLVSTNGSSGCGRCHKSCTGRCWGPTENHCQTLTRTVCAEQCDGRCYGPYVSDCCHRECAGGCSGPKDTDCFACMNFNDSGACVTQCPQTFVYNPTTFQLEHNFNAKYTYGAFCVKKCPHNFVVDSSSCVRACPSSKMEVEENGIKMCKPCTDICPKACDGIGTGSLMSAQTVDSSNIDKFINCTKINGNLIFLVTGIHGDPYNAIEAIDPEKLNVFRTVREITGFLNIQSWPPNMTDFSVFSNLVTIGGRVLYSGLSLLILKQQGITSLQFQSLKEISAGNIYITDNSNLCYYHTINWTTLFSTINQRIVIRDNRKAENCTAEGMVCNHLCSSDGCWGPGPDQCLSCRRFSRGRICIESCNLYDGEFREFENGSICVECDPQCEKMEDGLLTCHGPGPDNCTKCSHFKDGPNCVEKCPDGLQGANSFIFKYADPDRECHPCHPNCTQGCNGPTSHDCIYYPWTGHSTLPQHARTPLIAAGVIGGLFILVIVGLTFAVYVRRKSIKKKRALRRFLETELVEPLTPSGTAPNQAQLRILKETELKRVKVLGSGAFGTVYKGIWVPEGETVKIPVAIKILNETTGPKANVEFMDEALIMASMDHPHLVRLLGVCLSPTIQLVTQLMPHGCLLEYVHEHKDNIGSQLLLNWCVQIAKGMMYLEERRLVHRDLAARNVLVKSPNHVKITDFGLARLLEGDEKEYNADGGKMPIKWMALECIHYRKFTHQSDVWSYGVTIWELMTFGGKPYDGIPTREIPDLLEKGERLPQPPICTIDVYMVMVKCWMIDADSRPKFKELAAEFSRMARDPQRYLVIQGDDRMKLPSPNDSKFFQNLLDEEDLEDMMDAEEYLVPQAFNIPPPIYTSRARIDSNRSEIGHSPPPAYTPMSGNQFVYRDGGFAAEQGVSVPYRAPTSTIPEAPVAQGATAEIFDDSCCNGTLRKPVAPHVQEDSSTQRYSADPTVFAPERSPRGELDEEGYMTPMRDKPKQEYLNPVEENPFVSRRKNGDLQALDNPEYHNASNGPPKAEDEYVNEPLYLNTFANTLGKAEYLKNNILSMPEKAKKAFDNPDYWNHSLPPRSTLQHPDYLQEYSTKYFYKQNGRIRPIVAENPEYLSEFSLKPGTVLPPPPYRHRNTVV

The first assay addresses Receptor tyrosine-protein kinase erbB-4 (Homo sapiens) (UniProt Q15303). As to conditions: at 0.1 µM.
The term inhibition denotes the drop in the measured response relative to a control, in per cent. For the compound `CN(C)C(=O)O[C@H]1CN[C@H](C#Cc2cc3ncnc(Nc4ccc(OCc5cccc(F)c5)c(Cl)c4)c3s2)C1`, the inhibition came to 92.5%.
Regarding `CCS(=O)(=O)c1ccc(OC)c(Nc2ncc(-c3cccc(OC)c3)o2)c1`, the inhibition amounted to 10.5%.
Regarding `COc1cc2ncn(-c3cc(OCc4ccccc4S(C)(=O)=O)c(C#N)s3)c2cc1OC`, the inhibition was found to be 8.79%.
Consider `[O-][S+]1CCN(Cc2ccc(-c3ccc4ncnc(Nc5ccc(OCc6ccccc6)c(Cl)c5)c4c3)o2)CC1`, for which the inhibition came out at 69.6%.
Same read-out and setting: in the case of `OCc1ccc(-c2nc(-c3ccccn3)c(-c3ccc4c(c3)OCO4)[nH]2)cc1` it was 11.6%; in that of `COc1cc(/C=N/Nc2ncnc3c2cnn3C(C)C)ccc1O`, 3.96%; in that of `Nc1nccc(-c2c(-c3ccc(F)cc3)nn3cc(C(F)(F)F)ccc23)n1`, 2.34%.
For the compound `CN(C)CCCn1c(-c2nonc2N)nc2cnccc21`, the inhibition was determined as 17.3%.
Regarding `COc1cc(Nc2nccc(-c3cnn4ncccc34)n2)cc(OC)c1`, the inhibition was 5.96%.
Same read-out and setting: in the case of `NS(=O)(=O)c1cccc(-c2cc3ccncc3cc2OCc2ccccc2)c1` it was 8.81%.
Still for that read-out and setting: the figure for `CN1CCN(C(=O)c2ccc(NC(=O)Nc3ccc(N(C)c4ccnc(Nc5ccc(CS(C)(=O)=O)cc5)n4)cc3)cc2)CC1` is 7.39%; for `Cc1ccc2c(c1)/C(=N/Nc1ccc(S(N)(=O)=O)cc1)C(=O)N2` it is 6.45%.
Same read-out and setting: in the case of `Cc1ccc(NC(=O)CC2CC2)cc1-c1ccc(C(=O)NCC2CC2)cc1` it was 6.43%.
As for `CN(c1ccc(NC(=O)Nc2ccc(OC(F)(F)F)cc2)cc1)c1ccnc(Nc2cccc(S(N)(=O)=O)c2)n1`, the inhibition was 7.13%.
As for `C[C@@H](Oc1cc(-n2cnc3ccc(OC[C@@H](O)CO)cc32)sc1C(N)=O)c1ccccc1Cl`, the inhibition is -3.03%.
The same measure, in the same setting: the figure for `COc1ccc(-c2nn3ncccc3c2-c2ccnc(Nc3cccc(C(F)(F)F)c3)n2)cc1` is 25.8%.
On the same count and under the same terms, in the case of `CN(C)C(=O)O[C@@H]1CN[C@@H](C#Cc2cc3ncnc(Nc4ccc(OCc5cccc(F)c5)c(Cl)c4)c3s2)C1` it was 107%; in that of `CC(C)c1ccc2c(c1)NC(=O)/C2=N/Nc1ccc(S(N)(=O)=O)cc1`, 1.45%; in that of `NS(=O)(=O)c1ccc(NC=C2C(=O)Nc3ccc4ncsc4c32)cc1`, 17.8%.
The same measure, in the same setting: the figure for `C[C@@H](Oc1cc(-n2cnc3ccc(OCC4CCN(C)CC4)cc32)sc1C(N)=O)c1ccccc1C(F)(F)F` is -5.11%; for `CN(C)c1cc2c(Nc3ccc4c(cnn4Cc4ccccc4)c3)ncnc2cn1` it is 91.1%; for `Cc1ccc(Nc2ccnc(Nc3cccc(C(N)=O)c3)n2)cc1O` it is 6.84%.
Take `CCS(=O)(=O)c1ccc(OC)c(Nc2nccc(N(C)c3ccc4c(C)n[nH]c4c3)n2)c1`: the inhibition came out at 18.5%.
`COC(=O)Nc1nc2cc(Oc3ccc(NC(=O)Nc4cccc(Br)c4)cc3)ccc2[nH]1`: the inhibition is 7.14%.
In the case of `CC(C)c1ccc(Nc2nccc(-c3cnn4ncccc34)n2)cc1`, the inhibition came to 8.58%.
Regarding `NS(=O)(=O)c1ccc(N/N=C2\C(=O)Nc3ccc(Cl)cc32)cc1`, the inhibition came to 4.78%.
In the case of `COc1cccc(-n2ncc3c(N/N=C/c4ccc(C)cc4)ncnc32)c1`, the inhibition was found to be 6.09%.
In the case of `CCn1c(-c2nonc2N)nc2ccc(F)cc21`, the inhibition amounted to 20.6%.
As to `COc1cc2ncnc(Nc3ccc4c(cnn4Cc4ccccc4)c3)c2cc1OC`, the inhibition worked out at 83.7%.
Take `Nc1nccc(C#Cc2cncnc2Nc2ccc(OCc3cccc(F)c3)c(Cl)c2)n1`: the inhibition amounted to 14.2%.
On the same count and under the same terms, in the case of `Cc1cc(-c2ccccn2)cc(C)c1/C=C/c1cncc(-c2nn[nH]n2)c1` it was 8.8%.
On the same count and under the same terms, the figure for `CS(=O)(=O)Nc1cccc(-c2ccc3c(NC(=O)C4CC4)n[nH]c3c2)c1` is 6.04%.
On the same count and under the same terms, in the case of `O=C1Nc2ccc(-c3cccnc3)cc2C1=Cc1cc(Br)c(O)c(Br)c1` it was 9.94%.

For the next assay the target is unchanged. The settings on record: at 1 µM.
`CN(C)C(=O)O[C@H]1CN[C@H](C#Cc2cc3ncnc(Nc4ccc(OCc5cccc(F)c5)c(Cl)c4)c3s2)C1`: the inhibition amounted to 120%.
In the case of `CCS(=O)(=O)c1ccc(OC)c(Nc2ncc(-c3cccc(OC)c3)o2)c1`, the inhibition was determined as 22.1%.
As to `COc1cc2ncn(-c3cc(OCc4ccccc4S(C)(=O)=O)c(C#N)s3)c2cc1OC`, the inhibition is 8.72%.
The same measure, in the same setting: in the case of `[O-][S+]1CCN(Cc2ccc(-c3ccc4ncnc(Nc5ccc(OCc6ccccc6)c(Cl)c5)c4c3)o2)CC1` it was 84.3%.
Consider `OCc1ccc(-c2nc(-c3ccccn3)c(-c3ccc4c(c3)OCO4)[nH]2)cc1`, for which the inhibition was 12.7%.
Same read-out and setting: the figure for `COc1cc(/C=N/Nc2ncnc3c2cnn3C(C)C)ccc1O` is 6.31%; for `Nc1nccc(-c2c(-c3ccc(F)cc3)nn3cc(C(F)(F)F)ccc23)n1` it is 11.4%; for `CN(C)CCCn1c(-c2nonc2N)nc2cnccc21` it is 16.3%.
The same measure, in the same setting: in the case of `COc1cc(Nc2nccc(-c3cnn4ncccc34)n2)cc(OC)c1` it was 8.81%.
Still for that read-out and setting: the figure for `NS(=O)(=O)c1cccc(-c2cc3ccncc3cc2OCc2ccccc2)c1` is 9.16%; for `CN1CCN(C(=O)c2ccc(NC(=O)Nc3ccc(N(C)c4ccnc(Nc5ccc(CS(C)(=O)=O)cc5)n4)cc3)cc2)CC1` it is 17.1%; for `Cc1ccc2c(c1)/C(=N/Nc1ccc(S(N)(=O)=O)cc1)C(=O)N2` it is 7.37%.
As to `Cc1ccc(NC(=O)CC2CC2)cc1-c1ccc(C(=O)NCC2CC2)cc1`, the inhibition was 8.12%.
Consider `CN(c1ccc(NC(=O)Nc2ccc(OC(F)(F)F)cc2)cc1)c1ccnc(Nc2cccc(S(N)(=O)=O)c2)n1`, for which the inhibition came to 14.5%.
Consider `C[C@@H](Oc1cc(-n2cnc3ccc(OC[C@@H](O)CO)cc32)sc1C(N)=O)c1ccccc1Cl`, for which the inhibition was -1.55%.
The same measure, in the same setting: in the case of `COc1ccc(-c2nn3ncccc3c2-c2ccnc(Nc3cccc(C(F)(F)F)c3)n2)cc1` it was 83.1%.
On the same count and under the same terms, in the case of `CN(C)C(=O)O[C@@H]1CN[C@@H](C#Cc2cc3ncnc(Nc4ccc(OCc5cccc(F)c5)c(Cl)c4)c3s2)C1` it was 130%; in that of `CC(C)c1ccc2c(c1)NC(=O)/C2=N/Nc1ccc(S(N)(=O)=O)cc1`, 2.39%.
On the same count and under the same terms, in the case of `NS(=O)(=O)c1ccc(NC=C2C(=O)Nc3ccc4ncsc4c32)cc1` it was 11.2%; in that of `C[C@@H](Oc1cc(-n2cnc3ccc(OCC4CCN(C)CC4)cc32)sc1C(N)=O)c1ccccc1C(F)(F)F`, -0.34%.
As to `CN(C)c1cc2c(Nc3ccc4c(cnn4Cc4ccccc4)c3)ncnc2cn1`, the inhibition is 94.6%.
With `Cc1ccc(Nc2ccnc(Nc3cccc(C(N)=O)c3)n2)cc1O`, the inhibition stood at 20.2%.
For `CCS(=O)(=O)c1ccc(OC)c(Nc2nccc(N(C)c3ccc4c(C)n[nH]c4c3)n2)c1`, the inhibition is 60.5%.
On the same count and under the same terms, the figure for `COC(=O)Nc1nc2cc(Oc3ccc(NC(=O)Nc4cccc(Br)c4)cc3)ccc2[nH]1` is 11.2%; for `CC(C)c1ccc(Nc2nccc(-c3cnn4ncccc34)n2)cc1` it is 11.6%; for `COc1cccc(-n2ncc3c(N/N=C/c4ccc(C)cc4)ncnc32)c1` it is 11.9%.
Same read-out and setting: the figure for `CCn1c(-c2nonc2N)nc2ccc(F)cc21` is 20.7%.
Same read-out and setting: the figure for `COc1cc2ncnc(Nc3ccc4c(cnn4Cc4ccccc4)c3)c2cc1OC` is 94%; for `Nc1nccc(C#Cc2cncnc2Nc2ccc(OCc3cccc(F)c3)c(Cl)c2)n1` it is 24.8%.
As for `Cc1cc(-c2ccccn2)cc(C)c1/C=C/c1cncc(-c2nn[nH]n2)c1`, the inhibition was determined as 21.3%.
The same measure, in the same setting: the figure for `CS(=O)(=O)Nc1cccc(-c2ccc3c(NC(=O)C4CC4)n[nH]c3c2)c1` is 8.34%; for `O=C1Nc2ccc(-c3cccnc3)cc2C1=Cc1cc(Br)c(O)c(Br)c1` it is 14.9%.
